# Results filed as inconclusive are left out. Calls of active or inactive are those of the source.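 Rule for the calls, unless noted: active = response below a set limit, under 55% cells CD8-positive and vesicle-bound, and CD8 cells' 90th-percentile brightness under 279; inactive = the rest.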
# Key:
# [1] = yeast TOR pathway RPL19A-GFP modulators, primary screen, cell-based, S. cerevisiae, multiplex flow cytometry (AID 1862; in the data active = percent of DMSO control GFP below about 86%;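 note: lower values mimic rapamycin by blocking the RPL19A rise seen in DMSO cells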); details: S. cerevisiae RPL19A-GFP strain, flow cytometry fluorescence, 3 h; at 10 µM; stronger effect = lower value
# [2] = modulators of MEP2-GFP levels in yeast, primary screen, S. cerevisiae, multiplex flow cytometry (AID 1867;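 active = GFP response, as percent of the DMSO control, above the screen-wide mean plus 3 SD, about 139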;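 note: median GFP channel fluorescence of barcode-gated MEP2-GFP cells measured by flow cytometry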); details: S. cerevisiae MEP2-GFP strain, 3 h, at 10 µM, stronger effect = higher value, 100% means same as DMSO wells
# [3] = modulators of CIT2-GFP expression in yeast, primary screen, S. cerevisiae, GFP fusion, multiplex flow cytometry (AID 1870;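 active = percent response above a set limit, the screen-wide mean plus 3 SD, cut at about 130% in these data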;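 note: barcoded CIT2-GFP strain pooled with four other GFP strains with rapamycin as positive control; median GFP fluorescence per well over plate mean of DMSO wells so 100% = DMSO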); details: 3 h, at 10 µM, stronger effect = higher value
# [4] = modulators of LAP4-GFP expression in yeast, primary screen, S. cerevisiae, multiplex flow cytometry (AID 1873;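 active = GFP signal, as percent of the solvent control, above the screen mean plus 3 SD, about 149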); details: 3 h, at 10 µM, stronger effect = higher value
# [5] = inhibitors of CD8+ T cell-vesicle binding, pilot screen, LFA-1/ICAM-1 modulator project, MLPCN validation set, flow cytometry (AID 2523); details: 2C mouse CD8+ T cells, at 7 µM, stronger effect = lower value; double positive events: measured here: CD8+/vesicle+ event percentage;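 for vesicle binding response: mean PE anti-B7-1 fluorescence of CD8+ cells relative to row control; 100% = QL9-loaded vesicles with DMSO vehicle in the same plate row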
# [6] = biological target: Integrin beta-1 (Homo sapiens) + Integrin alpha-4 (Homo sapiens) (UniProt P13612+P05556); experiment: inhibition of HUTS-21 binding to VLA-4, pilot screen, VLA-4 allosteric modulator project, U937 cells, HUTS-21 mAb, flow cytometry, validation set (AID 2674;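 active = inhibition above 50%, about 3 SD of the validation set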;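 note: antibody binding induced by the VLA-4 ligand LDV present at three times its Kd; 0% = LDV ligand with antibody and no compound and 100% = antibody without LDV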); details: HUTS-21 LIBS mAb binding, at 6.7 µM, stronger effect = higher value, binding induced by LDV ligand
# [7] = superoxide lowering in aged yeast cells, pilot screen, validation compound set (AID 2706;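 active = superoxide response below 65% of plate, a cut near 3 SD across the whole screen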;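 note: yeast exposed to compound for one week at 30 degrees C before staining; 100% = mean of all compound wells on the same plate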); details: S. cerevisiae aging, superoxide DHE fluorescence; at 10 µM, stronger effect = lower value
# [8] = biological target: Beta-adrenergic receptor kinase 1 (Homo sapiens) (UniProt P25098); experiment: GRK2 binders displacing RNA aptamer, biochemical, validation, human GRK2, bead flow cytometry (AID 488806;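 active = aptamer binding inhibition above 30%, about 3 SD of noise from non-fluorescent compounds; inactive = inhibition at or below 30%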); details: bead-bound GRK2, FAM-aptamer displacement, at 10 µM, stronger effect = higher value
# [9] = biological target: Beta-2 adrenergic receptor (Homo sapiens) (UniProt P07550); experiment: beta2AR agonists driving receptor internalization, pilot screen, cell-based, FAP fluorogen, flow cytometry, validation set (AID 504459;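 active = percent response above 42, roughly 3 SD of non-fluorescent test compounds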;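 note: agonist-driven loss of surface beta2AR via internalization measured by FAP dye flow cytometry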); details: Am2.2-beta2AR cells, FAP surface receptor flow cytometry; at 10 µM; stronger effect = higher value
# [10] = biological target: AP-2 complex subunit beta (Homo sapiens) (UniProt P63010); experiment: inhibitors of arrestin peptide binding to AP2, pilot screen, biochemical, validation set, GST-AP2 beads, flow cytometry (AID 504541;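 active = inhibition above 54%, about 3 SD of non-fluorescent compounds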;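 note: AP2 carries R879A mutation and is captured from E. coli lysate; bead-bound FITC arrestin peptide fluorescence measuring arrestin peptide binding to AP2; 0% = DMSO wells and 100% = excess unlabeled arrestin peptide control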); details: FITC arrestin peptide, at 10 µM, stronger effect = higher value, AP2 beta2 appendage fragment, R879A mutant
# [11] = yeast V-ATPase proton transport modulators, S. cerevisiae, pHLuorin, HTS validation (AID 504600; in the data active = response above about 15%;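 note: plate controls were DMSO for no effect and reference compound for full effect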); details: S. cerevisiae pHLuorin cytosolic pH, at 10 µM, stronger effect = higher value
# [12] = tested on: anti-desmoglein-3 scFv antibody binding to human DSG3; experiment: inhibitors of anti-DSG3 scFv binding to DSG3, pilot screen, biochemical, validation compound set, bead-based, flow cytometry (AID 588368;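 active = binding below the plate cutoff, the plate median minus 3 SD, with a reading above zero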;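 note: signal is the median channel fluorescence of bead-bound GFP antibody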); details: Protein G beads, DSG3-Fc, scFv-GFP binding, at 10 µM, stronger effect = lower value
# [13] = inhibitors of fungal efflux pumps CDR1, CDR2, MDR1, pilot screen, validation compound set, multiplex, phenotypic (AID 588506;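 active = efflux inhibition above 0.42, the validation set average plus 4 SD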;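 note: Nile Red retained in cells so higher fluorescence means more efflux inhibition; 0 = negative control wells and 1 = enniatin B 25 µM full block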); details: S. cerevisiae pump-expressing triplex, Nile Red efflux flow cytometry; at 10 µM; stronger effect = higher value; the pumps come from Candida albicans
# [14] = biological target: ATP-binding cassette sub-family B member 6 (Homo sapiens) (UniProt Q9NP58); experiment: ABCB6 transporter inhibitors, pilot screen, K562-ABCB6 cells, flow cytometry, validation set (AID 588550;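 active = inhibition above the screen-wide mean plus 3 SD, about 51%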;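 note: 0% = DMSO wells and 100% = benzethonium chloride 70 µM positive control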); details: K562-ABCB6 porphyrin accumulation, 1 h, at 10 µM, stronger effect = higher value
# [15] = promoters of myeloid differentiation in arrested cells, primary screen, cell-based, GFP/MAC1 double positive, flow cytometry, validation set (AID 588685;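 active = differentiation response of at least 50%, scaled between solvent and reference control, from cells with both markers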;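 note: compound exposure lasts four days before antibody staining and flow analysis; 0% = DMSO wells and 100% = 5 µM fulvestrant positive control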); details: ER-HoxA9 marrow cells, stronger effect = higher value, normalized: vehicle 0, fulvestrant 100
# [16] = modulators of AGP1-GFP expression in yeast TOR pathway, primary screen, cell-based, multiplex flow cytometry, S. cerevisiae (AID 1887;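 active = GFP signal above the screen-wide mean plus 3 SD, that is over about 124.5% of the solvent control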;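 note: AGP1-GFP fusion strain of S. cerevisiae within a five-strain barcoded multiplex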); details: 3 h, at 10 µM, stronger effect = higher value
# Chain of AP-2 complex subunit beta (Homo sapiens) (P63010 whole entry, looked up, the tested form may be a part, one chain of several): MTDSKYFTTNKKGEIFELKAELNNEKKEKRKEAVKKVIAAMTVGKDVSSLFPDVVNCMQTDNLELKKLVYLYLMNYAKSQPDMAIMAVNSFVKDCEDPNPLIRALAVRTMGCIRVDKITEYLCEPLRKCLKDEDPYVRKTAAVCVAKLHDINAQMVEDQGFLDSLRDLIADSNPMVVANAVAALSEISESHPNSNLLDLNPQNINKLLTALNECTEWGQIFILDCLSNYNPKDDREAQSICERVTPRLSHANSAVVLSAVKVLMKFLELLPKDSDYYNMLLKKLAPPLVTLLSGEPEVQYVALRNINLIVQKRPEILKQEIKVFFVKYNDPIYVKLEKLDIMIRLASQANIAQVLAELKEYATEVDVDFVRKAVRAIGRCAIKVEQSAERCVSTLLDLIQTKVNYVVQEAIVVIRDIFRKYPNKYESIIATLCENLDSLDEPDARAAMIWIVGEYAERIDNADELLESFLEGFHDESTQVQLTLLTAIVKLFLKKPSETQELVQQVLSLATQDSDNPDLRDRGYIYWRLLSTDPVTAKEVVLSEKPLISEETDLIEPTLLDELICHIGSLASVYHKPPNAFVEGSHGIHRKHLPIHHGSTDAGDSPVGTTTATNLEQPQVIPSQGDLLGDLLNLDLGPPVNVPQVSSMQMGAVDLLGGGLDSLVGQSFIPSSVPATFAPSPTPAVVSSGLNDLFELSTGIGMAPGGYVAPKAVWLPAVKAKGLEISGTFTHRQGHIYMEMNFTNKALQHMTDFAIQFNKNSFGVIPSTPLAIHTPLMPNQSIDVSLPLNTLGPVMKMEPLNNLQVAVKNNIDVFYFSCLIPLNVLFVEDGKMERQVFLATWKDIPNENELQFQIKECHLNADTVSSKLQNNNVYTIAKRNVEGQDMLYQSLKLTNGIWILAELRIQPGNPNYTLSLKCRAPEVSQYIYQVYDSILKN
# Chain of Beta-adrenergic receptor kinase 1 (Homo sapiens) (P25098 whole entry, looked up): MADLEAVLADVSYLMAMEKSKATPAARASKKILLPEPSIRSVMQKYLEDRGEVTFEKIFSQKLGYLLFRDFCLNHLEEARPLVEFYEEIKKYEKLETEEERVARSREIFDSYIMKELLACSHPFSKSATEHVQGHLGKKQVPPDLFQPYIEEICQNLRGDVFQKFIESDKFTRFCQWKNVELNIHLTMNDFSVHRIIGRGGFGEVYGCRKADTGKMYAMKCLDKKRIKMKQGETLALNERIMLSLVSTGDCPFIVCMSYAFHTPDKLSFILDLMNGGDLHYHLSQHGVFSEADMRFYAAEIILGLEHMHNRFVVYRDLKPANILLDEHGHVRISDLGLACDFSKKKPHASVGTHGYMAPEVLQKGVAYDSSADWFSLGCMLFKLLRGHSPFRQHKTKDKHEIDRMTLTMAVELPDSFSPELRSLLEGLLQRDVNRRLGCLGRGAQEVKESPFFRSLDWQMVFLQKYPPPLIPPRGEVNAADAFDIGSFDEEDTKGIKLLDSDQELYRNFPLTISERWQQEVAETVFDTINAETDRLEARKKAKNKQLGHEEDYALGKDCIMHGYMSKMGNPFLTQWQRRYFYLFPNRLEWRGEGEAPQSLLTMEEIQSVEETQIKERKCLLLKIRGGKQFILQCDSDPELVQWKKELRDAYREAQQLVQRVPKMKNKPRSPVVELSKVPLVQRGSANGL
# Chain of Integrin beta-1 (Homo sapiens) + Integrin alpha-4 (Homo sapiens) (P05556 whole entry, looked up): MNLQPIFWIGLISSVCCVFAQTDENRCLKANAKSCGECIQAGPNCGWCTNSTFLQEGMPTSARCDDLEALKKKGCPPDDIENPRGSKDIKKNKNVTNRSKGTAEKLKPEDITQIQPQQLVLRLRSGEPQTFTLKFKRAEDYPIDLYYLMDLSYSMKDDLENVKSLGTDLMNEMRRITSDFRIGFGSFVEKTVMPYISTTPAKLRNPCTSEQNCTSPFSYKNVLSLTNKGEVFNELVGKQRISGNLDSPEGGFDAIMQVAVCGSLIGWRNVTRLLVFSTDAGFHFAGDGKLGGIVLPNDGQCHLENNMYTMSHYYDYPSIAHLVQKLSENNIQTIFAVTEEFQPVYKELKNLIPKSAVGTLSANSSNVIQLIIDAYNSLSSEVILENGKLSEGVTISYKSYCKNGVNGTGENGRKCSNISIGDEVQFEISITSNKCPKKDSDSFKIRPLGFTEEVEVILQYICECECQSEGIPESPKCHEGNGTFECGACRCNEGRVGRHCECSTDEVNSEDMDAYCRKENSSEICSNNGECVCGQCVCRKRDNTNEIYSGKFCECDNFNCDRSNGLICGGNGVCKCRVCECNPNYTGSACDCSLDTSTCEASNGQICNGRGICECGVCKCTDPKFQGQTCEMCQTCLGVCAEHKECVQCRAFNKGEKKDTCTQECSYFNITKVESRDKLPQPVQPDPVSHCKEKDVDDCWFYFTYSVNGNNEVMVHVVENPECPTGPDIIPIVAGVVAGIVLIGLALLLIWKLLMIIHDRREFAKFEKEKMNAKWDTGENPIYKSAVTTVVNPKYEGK
# Chain of Integrin beta-1 (Homo sapiens) + Integrin alpha-4 (Homo sapiens) (P13612 whole entry, looked up): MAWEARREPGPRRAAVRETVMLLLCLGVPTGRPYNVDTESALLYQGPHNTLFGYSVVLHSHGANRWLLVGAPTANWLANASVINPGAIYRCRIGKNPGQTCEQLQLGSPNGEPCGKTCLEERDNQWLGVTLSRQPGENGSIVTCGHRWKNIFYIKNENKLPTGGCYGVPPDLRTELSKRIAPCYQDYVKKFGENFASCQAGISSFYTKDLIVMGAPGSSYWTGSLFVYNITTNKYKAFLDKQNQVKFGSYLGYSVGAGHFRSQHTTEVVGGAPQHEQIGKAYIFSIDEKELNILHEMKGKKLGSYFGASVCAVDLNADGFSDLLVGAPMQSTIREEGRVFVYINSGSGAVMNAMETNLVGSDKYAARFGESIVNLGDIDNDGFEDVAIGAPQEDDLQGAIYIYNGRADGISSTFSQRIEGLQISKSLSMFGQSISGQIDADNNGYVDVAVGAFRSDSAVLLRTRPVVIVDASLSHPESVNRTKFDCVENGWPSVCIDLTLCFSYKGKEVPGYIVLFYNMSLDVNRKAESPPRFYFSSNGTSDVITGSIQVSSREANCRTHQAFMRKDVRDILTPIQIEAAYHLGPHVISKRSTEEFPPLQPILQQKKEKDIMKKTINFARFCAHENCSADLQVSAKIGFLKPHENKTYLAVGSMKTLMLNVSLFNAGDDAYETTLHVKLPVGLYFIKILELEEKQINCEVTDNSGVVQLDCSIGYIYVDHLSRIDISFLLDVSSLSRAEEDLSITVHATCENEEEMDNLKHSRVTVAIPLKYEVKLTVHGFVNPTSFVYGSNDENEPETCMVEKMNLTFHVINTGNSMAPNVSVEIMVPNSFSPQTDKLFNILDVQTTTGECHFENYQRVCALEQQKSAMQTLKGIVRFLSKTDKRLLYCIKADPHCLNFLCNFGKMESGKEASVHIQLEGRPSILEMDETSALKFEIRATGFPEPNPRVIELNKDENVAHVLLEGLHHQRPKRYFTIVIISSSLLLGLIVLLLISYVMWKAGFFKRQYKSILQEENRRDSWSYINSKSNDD
# Chain of Beta-2 adrenergic receptor (Homo sapiens) (P07550 whole entry, looked up): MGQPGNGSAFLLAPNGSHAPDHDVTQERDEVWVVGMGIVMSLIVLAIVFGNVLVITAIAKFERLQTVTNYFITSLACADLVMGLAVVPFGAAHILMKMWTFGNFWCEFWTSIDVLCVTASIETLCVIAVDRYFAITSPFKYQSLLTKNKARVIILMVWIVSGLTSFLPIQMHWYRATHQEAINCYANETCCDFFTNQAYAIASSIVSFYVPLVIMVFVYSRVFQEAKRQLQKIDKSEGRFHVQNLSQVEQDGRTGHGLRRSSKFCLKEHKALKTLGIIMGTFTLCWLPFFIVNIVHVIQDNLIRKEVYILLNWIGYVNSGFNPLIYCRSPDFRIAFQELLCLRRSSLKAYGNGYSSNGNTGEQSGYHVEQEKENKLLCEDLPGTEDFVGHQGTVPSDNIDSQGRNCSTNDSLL
# Chain of ATP-binding cassette sub-family B member 6 (Homo sapiens) (Q9NP58 whole entry, looked up): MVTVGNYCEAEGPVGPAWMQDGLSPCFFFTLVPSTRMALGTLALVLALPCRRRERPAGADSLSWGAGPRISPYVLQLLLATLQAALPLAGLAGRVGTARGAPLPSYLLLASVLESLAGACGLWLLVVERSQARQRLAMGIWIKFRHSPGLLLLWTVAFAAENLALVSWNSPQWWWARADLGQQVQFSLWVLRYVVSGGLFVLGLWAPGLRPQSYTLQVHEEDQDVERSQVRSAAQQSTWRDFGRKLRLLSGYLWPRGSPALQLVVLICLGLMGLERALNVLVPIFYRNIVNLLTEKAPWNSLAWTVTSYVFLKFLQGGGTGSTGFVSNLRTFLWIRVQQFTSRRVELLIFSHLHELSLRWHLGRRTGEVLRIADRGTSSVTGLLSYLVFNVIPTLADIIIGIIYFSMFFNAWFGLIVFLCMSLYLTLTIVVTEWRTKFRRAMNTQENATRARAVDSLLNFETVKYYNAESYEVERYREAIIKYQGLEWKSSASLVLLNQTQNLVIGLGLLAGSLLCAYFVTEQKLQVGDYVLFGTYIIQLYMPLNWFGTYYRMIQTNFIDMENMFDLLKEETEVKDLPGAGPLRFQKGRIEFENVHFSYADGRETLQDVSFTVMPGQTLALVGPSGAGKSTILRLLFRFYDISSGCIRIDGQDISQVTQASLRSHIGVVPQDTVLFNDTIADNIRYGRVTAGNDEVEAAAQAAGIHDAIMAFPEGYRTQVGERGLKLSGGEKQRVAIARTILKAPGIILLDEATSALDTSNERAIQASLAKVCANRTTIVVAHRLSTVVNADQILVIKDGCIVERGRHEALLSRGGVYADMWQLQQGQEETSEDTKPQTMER
SMILES,percent of DMSO control GFP [1],GFP response vs DMSO [2],percent response of DMSO control [3],GFP response vs DMSO [4],double positive events [5] [%],vesicle binding response [5],inhibition [6],superoxide response (% of plate) [7],aptamer binding inhibition [8],response [9],inhibition [10],response [11],binding (% of control) [12],efflux inhibition (fraction of control) [13],inhibition [14],differentiation response [15],"GFP response, % of DMSO [16]"
COc1cc(C2C(C(=O)c3ccc(C)o3)=C(O)C(=O)N2Cc2cccnc2)ccc1O (configuration not stated),102% (inactive),119% (inactive),106% (inactive),81.4% (inactive),68.3,171% (inactive),2.58% (inactive),110% (inactive),2% (inactive),-8.26% (inactive),-5.82% (inactive),4.05% (inactive),99.4% (inactive),0.34 (inactive),9% (inactive),-0.82% (inactive),
O=C1C2C3C=CC(C4CC34)C2C(=O)N1/N=C/c1ccc(-c2ccc([N+](=O)[O-])cc2)o1 (configuration not stated),103% (inactive),,101% (inactive),85.4% (inactive),57.9,153% (inactive),-0.43% (inactive),95.5% (inactive),4% (inactive),25.8% (inactive),14.3% (inactive),1.6% (inactive),102% (inactive),0.19 (inactive),7% (inactive),0% (inactive),87.7% (inactive)
CC(NCCC(c1ccccc1)c1ccccc1)c1ccccc1 (configuration not stated),92.6% (inactive),122% (inactive),111% (inactive),68.8% (inactive),64.4,167% (inactive),6.46% (inactive),95.5% (inactive),-3% (inactive),24.3% (inactive),0.65% (inactive),13.1% (inactive),116% (inactive),0.19 (inactive),9% (inactive),-0.82% (inactive),
CC1CCCc2sc3ncn(N)c(=N)c3c21 (configuration not stated),103% (inactive),,105% (inactive),,62.2,246% (inactive),-3.16% (inactive),94.2% (inactive),4% (inactive),31.1% (inactive),-3.27% (inactive),3.56% (inactive),98.2% (inactive),-0.24 (inactive),7% (inactive),-4% (inactive),87.1% (inactive)
COc1cc(/C=C/C(=O)N2CCCC2)cc(OC)c1OC,106% (inactive),,107% (inactive),76.9% (inactive),61.5,29.3% (inactive),6.81% (inactive),95.8% (inactive),5% (inactive),-5.19% (inactive),-0.17% (inactive),0.86% (inactive),95.1% (inactive),0.02 (inactive),-1% (inactive),12.9% (inactive),100% (inactive)
COc1ccc(-c2coc3cc(O)cc(O)c3c2=O)cc1,88.2% (inactive),99.9% (inactive),116% (inactive),72.6% (inactive),58.4,199% (inactive),5.49% (inactive),106% (inactive),0% (inactive),-6.34% (inactive),1.72% (inactive),1.71% (inactive),101% (inactive),-0.28 (inactive),7% (inactive),-9.83% (inactive),
O=P(O)(O)CP(=O)(O)O,91.9% (inactive),,90.5% (inactive),123% (inactive),61.8,178% (inactive),22.7% (inactive),93% (inactive),0% (inactive),-17.7% (inactive),-22.1% (inactive),-0.51% (inactive),101% (inactive),0 (inactive),-3% (inactive),28.5% (inactive),122% (inactive)
CC1CNCCN1S(=O)(=O)c1cccc2cnccc12 (configuration not stated),95% (inactive),,104% (inactive),111% (inactive),62.9,918% (inactive),17.2% (inactive),91.3% (inactive),3% (inactive),-6.28% (inactive),-9.84% (inactive),1.37% (inactive),96.3% (inactive),-0.07 (inactive),2% (inactive),14.9% (inactive),91.3% (inactive)
O=C1OC(=O)C2C1[C@@H]1CC[C@H]2O1 (some centres not stated),96.6% (inactive),103% (inactive),118% (inactive),72.6% (inactive),60.8,195% (inactive),-8.09% (inactive),94.4% (inactive),3% (inactive),-8.34% (inactive),-1.78% (inactive),-0.92% (inactive),107% (inactive),-0.24 (inactive),7% (inactive),-0.82% (inactive),
Cc1ccc(S(=O)(=O)Nc2ccc(S(=O)(=O)Nc3cc(C)nc(C)n3)cc2)cc1,91.1% (inactive),120% (inactive),108% (inactive),78.1% (inactive),76,256% (inactive),23.9% (inactive),89.7% (inactive),0% (inactive),1.77% (inactive),-0.21% (inactive),15% (inactive),101% (inactive),-0.35 (inactive),6% (inactive),26.2% (inactive),
CC(=O)N1N=C(c2cccs2)CC1c1ccc(C)o1 (configuration not stated),92.8% (inactive),131% (inactive),91.3% (inactive),78.7% (inactive),55.8,145% (inactive),11.3% (inactive),117% (inactive),0% (inactive),-10.5% (inactive),-6.28% (inactive),-0.52% (inactive),96.7% (inactive),0.45 (active),9% (inactive),-4.91% (inactive),
NS(=O)(=O)c1cc2c(cc1Cl)NC(CSCc1ccccc1)=NS2(=O)=O,97% (inactive),119% (inactive),118% (inactive),84.2% (inactive),40.1,27.2% (active),-6.15% (inactive),95.7% (inactive),2% (inactive),5.55% (inactive),-7.6% (inactive),0.08% (inactive),103% (inactive),-0.24 (inactive),3% (inactive),13.9% (inactive),
COc1ccc(NC(=O)C2C(=O)N(CCO)C3(C)CC2c2ccccc2O3)cc1 (configuration not stated),99.6% (inactive),106% (inactive),104% (inactive),79.8% (inactive),70.2,158% (inactive),5.49% (inactive),96.6% (inactive),3% (inactive),-2.11% (inactive),6.58% (inactive),-0.98% (inactive),107% (inactive),-0.46 (inactive),13% (inactive),5.73% (inactive),
CNCCCN1c2ccccc2CCc2ccccc21,93.3% (inactive),111% (inactive),92.6% (inactive),78.7% (inactive),71.5,231% (inactive),16.2% (inactive),81.9% (inactive),-1% (inactive),,-10.5% (inactive),0.46% (inactive),109% (inactive),-0.38 (inactive),9% (inactive),9.83% (inactive),
Nc1cccc(C(=O)O)c1,95.5% (inactive),116% (inactive),122% (inactive),79.2% (inactive),63.4,214% (inactive),10.3% (inactive),102% (inactive),4% (inactive),-6.68% (inactive),-0.66% (inactive),3.11% (inactive),102% (inactive),0.05 (inactive),6% (inactive),-0.82% (inactive),
Cc1cccc(C)c1NS(=O)(=O)c1ccc(NC(=O)c2ccc(Cl)c([N+](=O)[O-])c2)cc1,97.7% (inactive),110% (inactive),116% (inactive),72.6% (inactive),62.8,163% (inactive),9.37% (inactive),103% (inactive),0% (inactive),-4.38% (inactive),4.81% (inactive),13% (inactive),100% (inactive),-0.2 (inactive),9% (inactive),13.1% (inactive),
Cc1cc(-c2ccccc2)nnc1NCCN1CCOCC1,102% (inactive),114% (inactive),93.9% (inactive),74.3% (inactive),67.8,223% (inactive),0.64% (inactive),94.8% (inactive),32% (active),2.57% (inactive),-1.22% (inactive),-0.98% (inactive),109% (inactive),0 (inactive),19% (inactive),4.09% (inactive),
OCCN(CCO)c1ccc2ccccc2c1,96.5% (inactive),,99.6% (inactive),96.5% (inactive),66.7,267% (inactive),0.94% (inactive),98.1% (inactive),2% (inactive),-2.38% (inactive),-3.97% (inactive),4.81% (inactive),103% (inactive),-0.21 (inactive),10% (inactive),5.6% (inactive),98.9% (inactive)
C[C@]12C=CC(=O)C=C1CCC1C3CC[C@](O)(C(=O)CO)[C@@]3(C)CC3OC312 (some centres not stated),102% (inactive),,95.8% (inactive),85.4% (inactive),76.1,298% (inactive),5.03% (inactive),87.7% (inactive),2% (inactive),2.49% (inactive),-1.32% (inactive),-0.61% (inactive),102% (inactive),0.22 (inactive),113% (active),-13.6% (inactive),101% (inactive)

# Source: PubChem BioAssay
